Screening results (PubChem)
TcdB GH inh: inhibitors of Clostridioides difficile toxin B glycohydrolase | TcdB glycohydrolase enzymatic assay, plate reader | AID 652162 | 350,000 tested, 0.24% active | inhibition, % at 9.99 µM | P18177; in the data active = inhibition above about 10%
BoNT-F LC inh: blocks Botulinum neurotoxin F light chain protease; Multiplex microsphere protease cleavage assay, flow cytometry; inhibition, % at 10 µM; 360,000 tested, 0.22% active; in the data active = inhibition above about 35%, passing the limit was not always enough; inconclusive = no clear call, values can overlap the other calls; note: plate controls were buffer without enzyme for full effect and enzyme alone for no effect
BoNT-A LC inh2: BoNT A light chain protease inhibition. multiplex microsphere protease substrate cleavage, flow cytometry. inhibition, % at 10 µM. 360,000 tested, 0.17% active; note: plate controls were buffer without enzyme for full effect and enzyme alone for no effect
Autofluor counter: counter-screen for toxin protease inhibitors: compound fluorescence. compound autofluorescence counterscreen, microsphere flow cytometry; stronger effect = higher value. fluorescence intensity (concentration not given with the values). 360,000 tested, 3.1% active; in the data active = fluorescence intensity above about 16000; inconclusive = no clear call, values can overlap the other calls
Anthrax LF prot: blocks Bacillus anthracis lethal factor protease; P15917; multiplex microsphere protease cleavage assay, LF; AID 588501; inhibition, % at 10 µM; 360,000 tested, 0.12% active; note: plate controls were buffer without enzyme for full effect and enzyme alone for no effect
* hit, by the source's call. The sample as a whole holds a higher share of hits than the screen did. Cut-off read from the data, not from the text of the source, unless noted: active = inhibition above about 30%; inconclusive = no clear call, values can overlap the other calls; inactive = below that.

Screening C[C@@H]1CCCCO[C@@H](CN(C)S(=O)(=O)c2cn(C)cn2)[C@H](C)CN([C@H](C)CO)C(=O)c2cc(NS(=O)(=O)c3ccc(F)cc3)ccc2O1 returned TcdB GH inh 1.
For COc1cc2c(cc1OC)CN(C(=O)CCCN1C(=O)c3ccccc3C1=O)CC2 the results were BoNT-F LC inh -2, BoNT-A LC inh2 inconclusive, Autofluor counter 22299* and Anthrax LF prot -2.
`CC(C)NC(=O)Nc1cccc2c1O[C@H](CN(C)C(=O)Nc1cccc3ccccc13)[C@@H](C)CN([C@H](C)CO)C2=O` gave TcdB GH inh 1.
Screening COc1cc2cc(C(c3nnnn3C(C)(C)C)N3CCc4ccccc43)c(=O)[nH]c2cc1OC (stereo unspecified) returned TcdB GH inh 0, BoNT-F LC inh -18, BoNT-A LC inh2 0, Autofluor counter 7713 and Anthrax LF prot -2.
Screening CC(C)(C)S(=O)(=O)c1cnc2c(-c3ccc(F)cc3)cnn2c1N returned BoNT-F LC inh -1, BoNT-A LC inh2 inconclusive, Autofluor counter 21191* and Anthrax LF prot 1.
Screening COc1cc(-c2noc(CCCC(=O)NCc3ccco3)n2)cc(OC)c1OC returned BoNT-F LC inh 6, BoNT-A LC inh2 4, Autofluor counter 21043* and Anthrax LF prot 1.
For COc1ccc(CN(C)C[C@H]2OCCCC[C@H](C)Oc3ccc(NC(=O)c4ccncc4)cc3C(=O)N([C@@H](C)CO)C[C@@H]2C)cc1 the results were TcdB GH inh 0.
Cc1ccccc1-c1ccccc1[C@@H]1[C@H](C#N)N(C(=O)c2cccc(F)c2)[C@H]1CO was read as TcdB GH inh 0.
C[C@H](CO)N1C[C@H](C)[C@H](CN(C)Cc2ccc(C(=O)O)cc2)Oc2ccc(NS(=O)(=O)c3ccccc3)cc2CC1=O was read as TcdB GH inh -1.
COc1ccc(-c2ccc3c(c2)O[C@H](CN(C)CC2CCOCC2)[C@H](C)CN([C@H](C)CO)S3(=O)=O)cc1 was read as TcdB GH inh 1.
Cc1ccc(NC(=O)NC2C(NC(=O)Nc3ccc(C)cc3)N(C)C(=O)N2C)cc1 (stereo unspecified) was read as TcdB GH inh 1, BoNT-F LC inh 17, BoNT-A LC inh2 inconclusive, Autofluor counter 18428* and Anthrax LF prot -17.
O=C(C1CCCC1)N1[C@@H]2CN(S(=O)(=O)c3ccc(F)cc3)c3ccccc3[C@@H]2[C@@H]1CO was read as TcdB GH inh -1.
Screening C[C@H](CO)N1C[C@H](C)[C@@H](CN(C)Cc2ccc(Cl)c(Cl)c2)OCCCC[C@H](C)Oc2ccc(NS(=O)(=O)c3ccc(F)cc3)cc2C1=O returned TcdB GH inh -13.
CCOC(=O)C1CCN(C(c2cc3ccc(C)cc3[nH]c2=O)c2nnnn2C2CCCCC2)CC1 (stereo unspecified) was read as BoNT-F LC inh 1, BoNT-A LC inh2 -3, Autofluor counter 28733* and Anthrax LF prot 1.
O=C(C[C@@H]1C[C@@H]2c3cc(NC(=O)c4ccc5c(c4)OCO5)ccc3O[C@@H]2[C@H](CO)O1)NCc1cccnc1 was read as TcdB GH inh 2.
Screening CC1(C)CC(=O)C(C=NCCc2ccc(S(N)(=O)=O)cc2)=C(O)C1 returned BoNT-F LC inh -7, BoNT-A LC inh2 -2, Autofluor counter 23978* and Anthrax LF prot -2.
`O=C(C[C@@H]1CC[C@H]2[C@@H](COC[C@@H](O)CN2Cc2ccccc2F)O1)NCc1ccccc1F` gave TcdB GH inh 0.
Screening CC(=O)c1sc2nc(-c3cccs3)cc(C(F)(F)F)c2c1N returned BoNT-F LC inh 11, BoNT-A LC inh2 16, Autofluor counter 4089 and Anthrax LF prot 13.
For C#CCONC(=O)c1cc(OCC(F)(F)F)ccc1OCC(F)(F)F the results were BoNT-F LC inh -3, BoNT-A LC inh2 0, Autofluor counter 22449* and Anthrax LF prot -7.
Screening CCc1ccc([C@@H]2C[C@H]3CN(Cc4ccccc4OC)C(=O)[C@]34CCCN24)cc1 returned TcdB GH inh 0, BoNT-F LC inh 34, BoNT-A LC inh2 -7, Autofluor counter 24775* and Anthrax LF prot 7.
CCCSc1nnc(C(C)C)n1N was read as BoNT-F LC inh 3, BoNT-A LC inh2 inconclusive, Autofluor counter 22250* and Anthrax LF prot -1.
For Cc1ccc(NC(=O)CSc2nnc(-c3ccc(S(=O)(=O)N4CCOCC4)cc3)n2C)cc1 the results were BoNT-F LC inh 2, BoNT-A LC inh2 inconclusive, Autofluor counter 19086* and Anthrax LF prot -5.
For COc1ccc(NC(=O)Nc2ccc3c(c2)C(=O)N([C@@H](C)CO)C[C@H](C)[C@@H](CN(C)Cc2ccc(C(F)(F)F)cc2)OCCCC[C@H](C)O3)cc1 the results were TcdB GH inh -1.
For CC(C)(C)NC(=S)Nc1ccc(Nc2ccccc2)cc1 the results were BoNT-F LC inh -10, BoNT-A LC inh2 -1, Autofluor counter 9593 and Anthrax LF prot -22.
Screening C[C@@H]1CN([C@@H](C)CO)C(=O)c2cc(NS(=O)(=O)c3cn(C)cn3)ccc2O[C@H]1CN(C)C(=O)Nc1ccc(C(F)(F)F)cc1 returned TcdB GH inh 0.
Screening CCOc1cccc2sc(=NC(=O)c3ccc(S(=O)(=O)N4CCOCC4)cc3)n(C)c12 returned BoNT-F LC inh 3, BoNT-A LC inh2 3, Autofluor counter 22851* and Anthrax LF prot 0.
`CN(C)S(=O)(=O)c1cccc(-n2sc3ccccc3c2=O)c1` gave TcdB GH inh 0, BoNT-F LC inh -1, BoNT-A LC inh2 33*, Autofluor counter 5640 and Anthrax LF prot -6.
`O=C(CCN1CCCCC1)NCC[C@H]1CC[C@H](NC(=O)C2CCOCC2)[C@@H](CO)O1` gave TcdB GH inh 0.
For CCOC(=O)N1CCN(C(=O)c2cccn3c(=O)c4cc(Br)ccc4nc23)CC1 the results were TcdB GH inh 1, BoNT-F LC inh -1, BoNT-A LC inh2 1, Autofluor counter 4184 and Anthrax LF prot -7.
CCN(CC)S(=O)(=O)c1ccc(C(=O)NC2=NCCS2)cc1 was read as TcdB GH inh 1, BoNT-F LC inh -4, BoNT-A LC inh2 0, Autofluor counter 4122 and Anthrax LF prot -5.
Screening CCCN(C)C[C@@H]1Oc2ncc(C#Cc3ccc(OC)c(OC)c3)cc2C(=O)N([C@H](C)CO)C[C@@H]1C returned TcdB GH inh 1.
Screening CC(C)C(=O)Nc1nnn(C)n1 returned BoNT-F LC inh 1, BoNT-A LC inh2 1, Autofluor counter 22504* and Anthrax LF prot -2.
For COc1ccc(CCn2c(=N)c(C(=O)NCc3ccco3)cc3c(=O)n4ccccc4nc32)cc1 the results were BoNT-F LC inh 2, BoNT-A LC inh2 2, Autofluor counter 22951* and Anthrax LF prot 4.
Cc1ccc([N+](=O)[O-])cc1-c1[nH]c(-c2ccc(O)c(O)c2)nc1-c1ccccc1 was read as BoNT-F LC inh -6, BoNT-A LC inh2 0, Autofluor counter 16205* and Anthrax LF prot -9.
